Laboratory results: PubChem BioAssay (NCI)
The panel holds about 83,000 compounds, 20% with a hit somewhere; the sample as a whole holds those more often.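 Plates (96-well) were seeded with cells, treated with compound at one concentration, and incubated for 48 hours before percent growth was determined.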 The source made the active and inactive calls. How the source made its calls: active means growth percent below 10; inactive means the rest.

Tests used:
Experiment in all cases: NCI-60 one-dose screen, 48 h (100 = growth as untreated, 0 = no growth, -100 = all killed)
Settings in all cases: 10 µM
[1] = system: HCT-15 colon
[2] = system: HT29 colon
[3] = system: SNB-75 CNS
[4] = system: SNB-19 CNS
[5] = system: U251 CNS
[6] = system: PC-3 prostate
[7] = system: SK-MEL-5 melanoma
[8] = system: UACC-62 melanoma
[9] = system: LOX IMVI melanoma
[10] = system: SK-MEL-28 melanoma

Measured: growth

Cc1ccc(NC(=O)/C=N/O)cc1C
inactive: [1] 98.1% | [2] 102% | [3] 84.4% | [4] 102% | [5] 89.8% | [6] 86.5% | [7] 97.6% | [8] 95.4% | [9] 101% | [10] 104%

CNCCCNCCCN1C(=O)c2ccc3c4c(ccc(c24)C1=O)C(=O)N(CCCNCc1ccccc1OC)C3=O
inactive: [1] 28% | [3] 15.9% | [4] 36.6%
active: [2] -23.4% | [5] 6.5% | [6] 1.85% | [7] -94.2% | [8] -42.2% | [9] -58.3% | [10] -48.2%

COc1cc(Cn2c(-c3ccccc3)cc3c2-c2oncc2CC3)cc(OC)c1
inactive: [1] 15.3% | [3] 19.5% | [4] 34.8% | [5] 18% | [6] 19.2% | [8] 31.6% | [9] 27.3% | [10] 50.1%
active: [2] -8.38% | [7] 5.07%

NC1CCC(Nc2nc(NCc3ccc(-c4ccco4)nc3)c3ncn(C4CCCC4)c3n2)CC1 (stereo not given)
inactive: [4] 14.2%
active: [1] 3.49% | [2] -21.9% | [3] -46.9% | [5] 5.19% | [6] -1.27% | [7] -6.6% | [8] -31% | [9] -26.2% | [10] 0.269%

O=C1CC[C@@H](C(=O)N[C@H]2CSSC[C@@H](C(=O)NCCc3ccccc3)NC(=O)[C@H](Cc3ccccc3)NC(=O)[C@@H]3CCCN3C(=O)[C@@H]3CCCN3C2=O)N1
inactive: [1] 102% | [2] 102% | [3] 92.7% | [4] 102% | [5] 96.8% | [6] 84.1% | [7] 100% | [8] 94.6% | [9] 94.1% | [10] 102%

Cc1cn(C(=O)/C(Cl)=C(/Cl)C(=O)O)c2ccccc12
inactive: [1] 105% | [2] 110% | [3] 73% | [4] 106% | [5] 114% | [6] 83.6% | [7] 104% | [8] 94% | [9] 93.7% | [10] 112%

CCOC(=O)Cn1nnc(-c2ccc(OCc3ccccc3F)cc2)n1
inactive: [1] 88.5% | [2] 92.4% | [3] 57.8% | [4] 93.9% | [5] 99% | [6] 89% | [7] 91.5% | [8] 81.4% | [9] 85.2% | [10] 72.9%

Cc1cccc2c(Nc3ccc(NS(C)(=O)=O)cc3)c3ccc([N+](=O)[O-])cc3nc12
inactive: [3] 19.7% | [4] 25.7% | [6] 18%
active: [1] 6.83% | [2] -10.3% | [5] 3.4% | [7] -19.4% | [8] 1.92% | [9] -43.5% | [10] -5.65%

Nc1c(C(=O)Nc2ccccc2F)sc2nc3c(cc12)C(=O)CCC3
inactive: [1] 40.2% | [2] 12.2% | [3] 13.7% | [4] 41.1% | [5] 31.6% | [6] 23.4% | [7] 17.9% | [8] 23.7% | [9] 54.2% | [10] 64.1%

O=C1/C(=C/c2ccc([N+](=O)[O-])s2)Oc2ccc(Cl)cc21
active: [1] -40% | [2] -36.1% | [3] -15% | [4] 7.13% | [5] -65.4% | [6] -48% | [7] -88.7% | [8] -82.4% | [9] -70.1% | [10] -56.8%

CCCN(CCC)CCCNC(=O)c1cc2c(-c3ccc(OC)c(OC)c3)nn(C)c2s1
active: [5] 9.87% | [7] -60.8%
inactive: [1] 24.7% | [2] 56.5% | [3] 22.7% | [4] 35% | [6] 16.1% | [8] 14.1% | [9] 10.2% | [10] 37.6%

COc1ccc(-c2nc(-c3nc4ccc(OC)cc4[nH]3)c3ccccn23)cc1
inactive: [1] 59.7% | [2] 58.6% | [3] 57% | [4] 85.5% | [5] 61.6% | [6] 35% | [7] 59% | [8] 79% | [9] 71.1% | [10] 98.1%

O=C(Nc1cccc(F)c1)Nc1cccc(Cl)c1
inactive: [1] 82.9% | [2] 90.9% | [3] 89.1% | [4] 99.9% | [5] 90.5% | [6] 65.5% | [7] 91.5% | [8] 77.1% | [9] 106% | [10] 98.9%

COc1cc(C2C=C(c3ccc(Cl)cc3)N=C3SC(C)=CN32)cc(OC)c1OC (stereo not given)
inactive: [1] 84.7% | [2] 79.1% | [3] 81.8% | [4] 91.5% | [5] 85.1% | [6] 89.2% | [7] 91.9% | [8] 85.5% | [9] 96.8% | [10] 105%

CCOC(=S)Sc1ccc([N+](=O)[O-])cc1[N+](=O)[O-]
active: [2] 0.214%
inactive: [1] 82.8% | [3] 99.5% | [4] 111% | [5] 90.4% | [6] 83.7% | [7] 88.4% | [8] 99% | [9] 14.3% | [10] 67.5%

Nc1nc(SCC#CCCl)c2[nH]cnc2n1
inactive: [1] 45.1% | [2] 53.9% | [3] 63% | [4] 57.1% | [5] 43.8% | [6] 62.6% | [7] 29.5% | [8] 44% | [9] 27.8% | [10] 72.8%

CCC(OC(=O)CC(C)C)c1ccccc1 (stereo not given)
inactive: [1] 101% | [2] 93.6% | [3] 91.1% | [4] 105% | [5] 86.9% | [6] 94.8% | [7] 100% | [8] 102% | [9] 96.1% | [10] 106%

CCCCNC(=O)Oc1ccc(/C(=C(\C)c2ccc(OC)cc2)c2ccc(OCCN3CCCCC3)cc2)cc1
active: [1] 0.377% | [2] 7.84% | [10] 2.55%
inactive: [3] 70.6% | [4] 69.9% | [5] 38.9% | [6] 43.3% | [7] 44.7% | [8] 44% | [9] 20.1%

C=CCOc1ccc2c(c1)CC[C@@H]1[C@@H]2CC[C@]2(C)C(=O)/C(=N/O)C[C@@H]12
active: [2] 2.91%
inactive: [1] 41.6% | [3] 18.9% | [4] 69.5% | [5] 68.8% | [6] 42.1% | [7] 77.4% | [8] 93.5% | [9] 42.3% | [10] 106%

COc1ccc2nc(-c3ccccc3)cc(C(C)=O)c2c1
inactive: [1] 94.9% | [2] 93.6% | [3] 79.7% | [4] 101% | [5] 99.1% | [6] 84.4% | [7] 98.5% | [8] 91.1% | [9] 92.2% | [10] 108%

CCCCC(CC#N)(CCC)CCC
inactive: [1] 99% | [2] 99% | [3] 80.6% | [4] 106% | [5] 102% | [6] 99.2% | [7] 106% | [8] 118% | [9] 92.1% | [10] 99.6%

O=C(COc1ccc(-c2nc3ccccc3[nH]2)cc1)N=Nc1c(O)[nH]c2ccccc12
inactive: [1] 105% | [2] 100% | [3] 104% | [4] 93.4% | [5] 55.9% | [6] 86.5% | [7] 102% | [8] 96.2% | [9] 100% | [10] 99.7%

O=C(Nc1cccc(Cl)c1)Nc1cc2ncncc2cc1OCc1cccc(F)c1
active: [1] 0.775% | [2] 0.74% | [5] 6.99% | [6] 9.57% | [7] -88.5% | [8] -18.4%
inactive: [3] 21.1% | [4] 22.9% | [9] 21.4% | [10] 20.9%

O=C(COCc1c(-c2ccccc2)no[n+]1[O-])Nc1nc(-c2ccc(Cl)cc2)cs1
inactive: [1] 103% | [2] 105% | [3] 98.6% | [4] 107% | [5] 103% | [6] 95.7% | [7] 95.6% | [8] 99.6% | [9] 95.8% | [10] 111%

CCCCc1ccc(NC(=O)N(CCCl)N=O)cc1
inactive: [1] 102% | [2] 99.6% | [3] 90.4% | [4] 88.5% | [5] 80.8% | [6] 94% | [7] 97.9% | [8] 86.2% | [9] 89.3% | [10] 101%

O=C/C=C/c1ccc([N+](=O)[O-])cc1Cl
inactive: [1] 98% | [2] 97.4% | [3] 101% | [4] 105% | [5] 100% | [6] 86.6% | [7] 100% | [8] 96.5% | [9] 47.8% | [10] 102%

O=S(=O)(NCl)c1ccccc1
inactive: [1] 102% | [2] 106% | [3] 84.3% | [4] 104% | [5] 95.9% | [6] 99.1% | [7] 103% | [8] 106% | [9] 97.1% | [10] 97.1%

CCOC(=O)CNC(=O)Nc1ccc(Oc2ccc(NC(=O)NCC(=O)OCC)cc2)cc1
inactive: [1] 99.2% | [2] 107% | [3] 74.4% | [4] 104% | [5] 93.8% | [6] 86.9% | [7] 97.1% | [8] 92.4% | [9] 91.9% | [10] 91%
